The record followed here is PubChem BioAssay AID588819 (The Scripps Research Institute Molecular Screening Center, 2011).

About 320 (0.089%) of roughly 360,000 compounds were called active. Rule as the data show it: active = activation above about 19% (passing the limit was not always enough); inactive = the rest. The sample as a whole holds a higher share of actives than the screen did.

The target in this test is Muscarinic acetylcholine receptor M1 (Homo sapiens) (UniProt P11229). The test can be described thus: human M1 muscarinic receptor positive allosteric modulators, primary screen, CHO-K1 cells, Fluo-8 calcium fluorescence, 1536-well (AID 588819). The note with it: CHO-K1 hM1, Fluo-8 calcium fluorescence, ACh EC20; at 3 µM; hits give high values; 0% = ACh EC20, 100% = maximal ACh.
Sequence of Muscarinic acetylcholine receptor M1 (Homo sapiens) (P11229 whole entry, looked up): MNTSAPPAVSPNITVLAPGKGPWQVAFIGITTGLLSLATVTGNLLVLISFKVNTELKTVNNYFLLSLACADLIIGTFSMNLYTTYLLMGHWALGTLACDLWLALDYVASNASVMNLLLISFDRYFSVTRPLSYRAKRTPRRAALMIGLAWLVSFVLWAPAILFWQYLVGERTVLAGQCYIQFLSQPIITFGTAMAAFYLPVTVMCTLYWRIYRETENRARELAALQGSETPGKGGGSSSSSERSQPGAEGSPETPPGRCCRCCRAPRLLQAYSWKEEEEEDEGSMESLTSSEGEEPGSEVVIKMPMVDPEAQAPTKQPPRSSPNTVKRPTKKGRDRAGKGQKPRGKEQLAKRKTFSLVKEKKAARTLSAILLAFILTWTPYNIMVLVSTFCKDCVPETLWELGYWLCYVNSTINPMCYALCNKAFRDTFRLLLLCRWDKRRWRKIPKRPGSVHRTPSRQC
On to `O=C(O)C1CCN1C1CCCCC1` (stereo unspecified), for which the activation was 3.48% (inactive).

`O=C(NCc1cccnc1)C12CC3CC(CC(C3)C1)C2`: the activation is 22.9% (inactive).

On to `CN=C(Nc1cccc(S(=O)(=O)N2CCOCC2)c1)c1ccccc1`, for which the activation is -5.57% (inactive).

As to `CC(=O)Nc1ccc(NC(=O)C(C)OC(=O)C2CC(=O)N(CCc3ccccc3)C2)cc1` (stereo unspecified), the activation was 4.72% (inactive).

In the case of `CSc1ccc(CNCCN2CCOCC2)cc1`, the activation is -5.22% (inactive).

Take `O=C1N[C@@H](Cc2ccccc2)C(=O)N2[C@H]1C[C@]1(Br)c3ccccc3N(S(=O)(=O)c3ccccc3)[C@H]21`: the activation is 7.1% (inactive).

For the compound `CCC(C)[C@H](NC(=O)N1CCn2c1nc1ccccc12)C(=O)NCc1ccc(OC)cc1` (stereo partly specified), the activation was 0.16% (inactive).

For the compound `O=C(Nc1ccc(F)cc1F)N1CCCN(CCOc2ccccc2)CC1`, the activation was 5.19% (inactive).

For `O=C(/C=C/c1ccccc1)Nc1nnc(SCC(=O)c2ccc3ccccc3c2)s1`, the activation is 1.55% (inactive).

As for `Cc1ccc(-c2noc(C3CCCN(C(=O)c4cccc(Cl)c4)C3)n2)o1` (stereo unspecified), the activation is 28.6% (active).

As to `CCCn1nc(C(=O)OCc2nc(N)nc(Nc3ccccc3C)n2)c2ccccc2c1=O`, the activation is 11.4% (inactive).

In the case of `CN(C(=O)c1cccc(NC(=O)Cc2ccc(NC(=O)C3CCN(C(=O)C4CCCCC4)CC3)cc2)c1)C1CCC1`, the activation was 0.54% (inactive).

Take `Cc1ccc(S(=O)(=O)N(CCc2ccccc2)c2ccc3c(c2)C2CC3CCN2C(=O)OCc2ccccc2)cc1` (stereo unspecified): the activation was 10.4% (inactive).

As to `CCOc1cc(C(=O)Nc2ccc(S(=O)(=O)Nc3cnc4ccccc4n3)cc2)cc(OCC)c1OCC`, the activation is 7.77% (inactive).

With `CC(=O)c1cccc(NC(=O)C2CCCN2S(=O)(=O)c2cccc3nsnc23)c1` (stereo unspecified), the activation was -0.71% (inactive).

As to `COC(=O)c1ccc(C(=O)Nc2cc(Cl)ccc2Cl)cc1NC(=O)c1ccccc1C`, the activation is 7.99% (inactive).

With `COCCNC(=O)C1CCN(C(=O)C2CC(=O)N(c3ccc(C)cc3)C2)CC1` (stereo unspecified), the activation was 29.5% (active).

For the compound `O=C(CN1C(=O)C2C3C=CC(C3)C2C1=O)NCC1COc2ccccc2O1` (stereo unspecified), the activation was 19.5% (active).

For `CC(=O)NC(Cc1ccc(F)c(F)c1)C(=O)NC1CCN(c2nnnn2-c2ccccc2)CC1` (stereo unspecified), the activation is 1.64% (inactive).

With `Cc1cccc(Nc2ccccc2C(=O)NCc2ccco2)c1C`, the activation was -3.33% (inactive).

Take `CC(Sc1nnc2c(n1)C1CCC2(C)C1(C)C)C(=O)Nc1ccccc1` (stereo unspecified): the activation was 11.8% (inactive).

Take `CSc1nc(C)cc(SC(C(C)=O)C(=O)Nc2ccccc2)n1` (stereo unspecified): the activation is 23.1% (active).

In the case of `COc1ccc(S(=O)(=O)N2CCN(C(=S)NCC3CCCO3)CC2)cc1OC` (stereo unspecified), the activation is 2.58% (inactive).

Turning to `Cc1cccc(NC(=O)C2CCCN2S(=O)(=O)c2ccc(F)cc2)c1C` (stereo unspecified), the activation is 3.34% (inactive).

As to `O=C(O)C1CCN(S(=O)(=O)N2CCOCC2)CC1`, the activation was 29.8% (active).

Take `O=C(CCNc1n[nH]c(=O)[nH]c1=O)N/N=C\c1ccc(Br)cc1`: the activation was 17.3% (inactive).

Consider `COC(=O)CC(=O)N1CCN(c2ccc(Cl)c(Cl)c2)CC1`, for which the activation was -9.1% (inactive).

With `CC(=NNC(=O)c1ccncc1)c1ccc(Cl)c(Cl)c1`, the activation was -2.62% (inactive).

As to `O=C(NCc1ccc(Cl)cc1)c1cc(=O)nc2sc(-c3ccccc3)nn12`, the activation was -4.02% (inactive).

On to `CC(Oc1ccccc1F)C(=O)NN` (stereo unspecified), for which the activation is 1.45% (inactive).

In the case of `CN1/C(=C\C=C2\N=C(c3ccc(F)cc3)OC2=O)C(C)(C)c2ccccc21`, the activation is -5.26% (inactive).

Consider `CCCCNC(=O)OC(C)CNC(=O)OC` (stereo unspecified), for which the activation is 4.6% (inactive).

For `Cc1ccc(N2CC(C(=O)Nc3cc(Cl)ccc3-n3cncn3)CC2=O)cc1` (stereo unspecified), the activation was 8.82% (inactive).

For the compound `CCCC(=O)N1CCN(c2nnc(-c3ccc(C)cc3)c3ccccc23)CC1`, the activation is -14.5% (inactive).

On to `Cc1ccc(N(Cc2ccc(C(=O)Nc3ccccc3C(=O)NCc3ccco3)cc2)S(C)(=O)=O)cc1C`, for which the activation was -6.42% (inactive).

As to `CCc1ccc(NC(=O)CC2C(=O)NCCN2C(=S)Nc2ccccc2)cc1` (stereo unspecified), the activation was 7.43% (inactive).

`Cc1ccc(S(=O)(=O)N2CCC(C(=O)N[C@@H](C)C(=O)NCc3ccccc3)CC2)cc1`: the activation was 3.35% (inactive).

Consider `COc1ccc(CNC(=O)C2CCN(S(=O)(=O)N3CCOCC3)CC2)cc1`, for which the activation was 5.85% (inactive).

For the compound `CCn1c(-c2cccnc2Cl)nc2cc(C)c(C)cc21`, the activation was 2.37% (inactive).

In the case of `Cc1ccnc2nc(C(=O)Nc3nnc(-c4ccccc4)o3)nn12`, the activation is 3.22% (inactive).

Turning to `COc1ccc(CCNC(=O)C2CCCN(Cc3nc(-c4cccc(Cl)c4)oc3C)C2)cc1OC` (stereo unspecified), the activation was 4.43% (inactive).

With `O=C(Cc1ccccc1)NCC1OCCc2ccccc21` (stereo unspecified), the activation is -5.39% (inactive).

As for `O=S(=O)(Nc1ccccc1)c1ccc(NS(=O)(=O)c2cccs2)cc1`, the activation is 11.7% (inactive).

On to `CCc1c(C)nc2ncnn2c1N1CCC(C(=O)NCc2ccc3c(c2)OCO3)CC1`, for which the activation was 5.91% (inactive).

As for `CCCCN(CC(=O)NC(C)(C)C)C(=O)C(=O)Nc1ccc2c(c1)OCCO2`, the activation is 7.88% (inactive).

Take `O=C(Cn1nc(C(=O)O)c2ccccc2c1=O)Nc1ccc(F)cc1`: the activation was 1.79% (inactive).

For `CSc1ccccc1C(=O)Nc1cccc(C(C)=O)c1`, the activation is -2.71% (inactive).

For `C=CCn1c2ccccc2c2nnc(SCc3[nH]c(=O)[nH]c3C(=O)CCCCC(=O)OCC)nc21`, the activation is -3.32% (inactive).

Turning to `COc1cc2c(cc1OC)C(C(=O)NCc1ccco1)C1c3ccccc3CCN1C2=O` (stereo unspecified), the activation is 3.09% (inactive).

For the compound `O=C(N/C(=C\c1ccc(O)cc1)C(=O)N1CCCCC1)c1ccccc1`, the activation is -7.21% (inactive).

With `O=C(O)CN1C(=O)CC(Cc2ccccc2)C1=O` (stereo unspecified), the activation is 11.7% (inactive).

With `COc1ccc(N2CCC(CNC(=S)Nc3c(C)cccc3C)C2)cc1` (stereo unspecified), the activation was -4.84% (inactive).

Take `O=C(CSc1ccccc1)Nc1nnc(/C=C/c2ccccc2)s1`: the activation is 32.8% (active).

On to `COc1ccccc1OCC(=O)OCn1c(SC)nnc(C)c1=O`, for which the activation was 2.31% (inactive).

For `COc1ccccc1C(=O)NCC(=O)OCC(=O)Nc1nnc(-c2ccccc2)o1`, the activation is 7.11% (inactive).

`Cc1nc(-c2ccc(F)cc2)c(CC(=O)Nc2cc(S(=O)(=O)N3CCCCC3)ccc2C)s1`: the activation is 14.8% (inactive).

Take `CCn1c(SC(C)C(=O)Nc2ccc(N3CCOCC3)cc2)nnc1-c1ccco1` (stereo unspecified): the activation is 5.42% (inactive).

Regarding `CCCn1c(=O)c2c(C(F)(F)F)cc(-c3cccs3)nc2n(CCC)c1=O`, the activation is 1.78% (inactive).

As to `CCC1(CC)NC(=O)N(CC(=O)OCC(=O)NC(=O)c2ccccc2)C1=O`, the activation is 5.54% (inactive).

Consider `Cc1ccc(N2C(=O)c3ccccc3C2(O)c2ncc[nH]2)cc1` (stereo unspecified), for which the activation was 8.87% (inactive).

As to `O=C(c1ccco1)N1CCN(C(=O)C2CC(c3ccc(Cl)c(Cl)c3)=NO2)CC1` (stereo unspecified), the activation was 1.62% (inactive).

`O=C(Cn1cnc2ccccc2c1=O)NCC1COc2ccccc2O1` (stereo unspecified): the activation is 3.11% (inactive).

Regarding `CCCSC(=S)NC1CCS(=O)(=O)C1` (stereo unspecified), the activation is 0.86% (inactive).

With `Cc1ccc2nc(SCC(=O)N3CCN(c4ccccc4)CC3)nc(=O)n2c1`, the activation was 3.95% (inactive).

In the case of `Cc1cccc2c1N(CCOc1ccccc1)C(=O)C2=O`, the activation was 8.27% (inactive).

Take `CCCCNCc1ccc(SC)cc1`: the activation is 25.2% (active).

For `CCOC(=O)c1sc(/N=C/C2=C(O)CC(C)(C)CC2=O)c(C(=O)OCC)c1C`, the activation was 2.16% (inactive).

As to `CC(=O)c1ccc(S(=O)(=O)Nc2ccc(-c3ccc4nncn4n3)cc2)cc1`, the activation was 7.59% (inactive).

In the case of `COc1ccc(CNC(=O)COC(=O)CCS(=O)(=O)c2ccc(C)cc2)cc1OC`, the activation was 4.46% (inactive).

Turning to `O=[N+]([O-])c1c(NCCO)cc(Sc2nc3ccccc3s2)c2nonc12`, the activation was 1.97% (inactive).

Consider `COCCn1c(SCC(=O)Nc2ccc3c(c2)CCC3)nc2ccccc2c1=O`, for which the activation was 5.21% (inactive).

For the compound `COc1ccc(Cl)cc1NC(=O)COc1ccc2c(c1)OCO2`, the activation is 7.62% (inactive).

In the case of `Cc1ccccc1CSCCNC(=O)c1ccc(Cl)c(S(=O)(=O)N2CCOCC2)c1`, the activation is -5.71% (inactive).

For the compound `COCCNC(=S)N(CCc1c(C)[nH]c2ccc(C)cc12)Cc1cccnc1`, the activation was 9.1% (inactive).

Regarding `CC(=O)C1=C(C)NC(=O)NC1c1cc(Br)ccc1OCC#N` (stereo unspecified), the activation is 13.1% (inactive).

As for `Cc1ccc(S(=O)(=O)N2C3C=CC(C3)C2C(=O)O)cc1` (stereo unspecified), the activation is 1.95% (inactive).

For `CCCC(=O)N1CCC1(C)C(=O)NCc1ccc(SC)cc1` (stereo unspecified), the activation is 3.92% (inactive).

For `COc1cc(NC(=S)N2CCCC(C)C2)c(OC)cc1Cl` (stereo unspecified), the activation was 4.79% (inactive).

With `COc1ccc(S(=O)(=O)N2CCN(C(=O)c3cc(C)oc3C)CC2)cc1`, the activation was 10.8% (inactive).

Turning to `CC(Sc1ncnc2c1cnn2-c1ccccc1)C(=O)Nc1ccc(N2CCOCC2)cc1` (stereo unspecified), the activation was 25.3% (active).

In the case of `O=C(NCC(O)c1nc2ccccc2[nH]1)c1ccc(Br)cc1` (stereo unspecified), the activation was -1% (inactive).

With `Cc1ccccc1S(=O)(=O)NC(=O)C1(C)CCN1C(=O)Cc1ccc(Cl)cc1Cl` (stereo unspecified), the activation was 4.98% (inactive).

`O=c1[nH]c(CN2CCN(S(=O)(=O)c3ccc4c(c3)OCCO4)CC2)nc2sc3c(c12)CCCC3`: the activation was 12.9% (inactive).

Take `Nc1nnnn1/N=C/c1cc([N+](=O)[O-])ccc1O`: the activation is 26.2% (active).

With `COc1ccccc1NC(=O)C1CCCN1S(=O)(=O)c1ccc(Cl)cc1` (stereo unspecified), the activation is 28.2% (active).

Consider `O=c1[nH]c2ccc(S(=O)(=O)N3CCCC3)cc2[nH]1`, for which the activation is 2.57% (inactive).

Turning to `CC(Oc1ccc(F)cc1)C(=O)N1CCN(c2ncccn2)CC1` (stereo unspecified), the activation was 0.98% (inactive).

For `CC1CN/C(=C\C(=O)c2ccc(Br)cc2)C(=O)N1` (stereo unspecified), the activation was 5.69% (inactive).

In the case of `CCOC(=O)N1CCN(c2c(NCCCN3CCCC(C)C3)c(=O)c2=O)CC1` (stereo unspecified), the activation is 5.95% (inactive).

Turning to `Cc1cc(C)c(S(=O)(=O)c2ccc(F)cc2C)c(=O)[nH]1`, the activation was 2.45% (inactive).

Consider `COc1ccc(NS(=O)(=O)c2ccc(NC(=O)c3ccc(N(C)S(C)(=O)=O)cc3)cc2)cc1`, for which the activation was 8.88% (inactive).
